Test results from the supplement of paper PMC13380429.

What was measured:
[1] = test system: Vero E6 infected with SARS-CoV-2; assay: morphology score (similarity to uninfected cells); higher = more like uninfected cells; details: 24 h
[2] = test system: Vero E6 infected with SARS-CoV-2; assay: SARS-CoV-2 infection rate relative to infected DMSO; higher = more infection, active = 60 or less; details: 24 h

SMILES	morphology score [1]	SARS-CoV-2 infection rate [2]
CC(C)n1nnc2cc(C(=O)O)ccc21 (10 µM)	0.0496	102% (inactive)
COc1ccc2c(c1)c(CC(=O)O)c(C)n2C(=O)c1ccc(Cl)cc1 [indomethacin] (10 µM)	0.0755	104% (inactive)
C[C@H](CCC(=O)O)[C@H]1CC[C@H]2[C@@H]3C[C@H](O)[C@@H]4C[C@H](O)CC[C@]4(C)[C@H]3CC[C@]12C [Hyodeoxycholic acid (HDCA)] (10 µM)	0.109	102% (inactive)
O=C(Nc1ccncc1)c1cc([N+](=O)[O-])ccc1Cl (10 µM)	0.143	87% (inactive)
CC(=O)NCCCS(=O)(=O)O [acamprosate] (10 µM)	0.0831	102% (inactive)
NS(=O)(=O)c1ccc(-n2nc(C(F)(F)F)cc2-c2ccc(Cl)cc2)cc1 (10 µM)	0.0527	106% (inactive)
CCn1ccnc1CC1COc2ccccc2O1 (configuration not stated) [imiloxan] (10 µM)	-0.00924	99% (inactive)
Clc1cccc(Cl)c1CSc1nnc(-c2cnccn2)s1 [yoda-1] (10 µM)	0.286	89% (inactive)
COCCc1ccc(OCC(O)CNC(C)C)cc1 (configuration not stated) [metoprolol] (10 µM)	0.0844	101% (inactive)
Nc1cc(C(F)(F)F)c(-c2nc(N3CCOCC3)nc(N3CCOCC3)n2)cn1 (10 µM)	0.0308	114% (inactive)
N[C@@H]1c2cccnc2[C@H](OC(=O)N2CCC(n3c(=O)[nH]c4ncccc43)CC2)CC[C@H]1c1cccc(F)c1F [rimegepant] (10 µM)	0.177	96.5% (inactive)
